Bioassay records from PubChem BioAssay.
GALR2 antag: antagonists of human galanin receptor 2 (GALR2); 140,000 tested, 0.39% active; inhibition, % at 4 µM; GALR2-expressing cells, antagonist mode; in the data active means inhibition above about 27%;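 further: cells stimulated with galanin 1-16 at roughly its EC80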
S1P2 ag: agonists of human S1P2 receptor; activation, % at 4.5 µM; O95136; S1P2-expressing cell line, agonist reporter read-out; 97,000 tested, 0.46% active; in the data active means activation above about 16%
Target sequence (O95136 whole entry, looked up): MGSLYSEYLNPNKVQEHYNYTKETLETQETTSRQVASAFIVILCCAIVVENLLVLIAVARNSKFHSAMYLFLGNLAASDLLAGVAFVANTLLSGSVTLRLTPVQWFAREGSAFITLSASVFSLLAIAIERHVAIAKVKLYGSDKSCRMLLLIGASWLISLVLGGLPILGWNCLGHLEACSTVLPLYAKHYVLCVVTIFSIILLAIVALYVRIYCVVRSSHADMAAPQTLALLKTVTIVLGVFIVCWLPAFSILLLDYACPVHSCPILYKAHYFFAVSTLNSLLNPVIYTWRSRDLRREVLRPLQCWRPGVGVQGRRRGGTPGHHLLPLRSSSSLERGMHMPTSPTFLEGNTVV
S1P2 antag: blocks the human S1P2 receptor; inhibition, % at 5 µM; AID 736; cell-based S1P2 antagonist assay, inhibition at 5 uM; 97,000 tested, 0.21% active; in the data active means inhibition above about 45%;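 further: CRE beta-lactamase reporter cells expressing human S1P2 stimulated with S1P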
GALR2 agonist: GALR2 (human) receptor agonism; O43603; GALR2-expressing cells, agonist activation read-out; activation, % (test concentration not listed); 140,000 tested, 0.48% active; AID 803; in the data active means activation above about 5%, passing the limit was not always enough
Each line names hits and unclear results; the compound was inactive in the other large screens. Compounds with a hit are over-represented: about 1.2% of the library has one in this group of screens.

CC(=O)Nc1ccc(NC(=O)/C(Cl)=C/c2ccccc2)cc1	S1P2 ag 35
O=C(N/N=C\c1cc(Cl)ccc1O)c1ccc(S(=O)(=O)N2CCCCC2)cc1	GALR2 agonist 6.9 (no result: S1P2 ag, S1P2 antag)
CCOC(=O)C1CCC(CN(Cc2ccccc2C)S(=O)(=O)c2ccc([N+](=O)[O-])cc2)CC1 (stereo unspecified)	none (no result: S1P2 ag, S1P2 antag)
COc1cc2c(cc1OC)-c1cc(NC3CCCCCC3)nc(=O)n1CC2	S1P2 ag 42
Cc1cc(SCC#N)n2nc(C)c(-c3ccccc3)c2n1	S1P2 ag 16
Cc1cccc2sc(NNC(=O)c3ccc(S(=O)(=O)N4CCCC(C)C4)cc3)nc12 (stereo unspecified)	GALR2 agonist 5.2 (no result: S1P2 ag, S1P2 antag)
CC(CN1CCCCC1)OC(=O)C(C)(c1ccccc1)c1ccccc1 (stereo unspecified)	none
Cc1cc(SCC#N)n2nc(C)c(-c3ccc(Cl)cc3)c2n1	S1P2 ag 39
CC(O)C1C(=O)OC2(C)CC(C)(C)NC(=S)N12 (stereo unspecified)	S1P2 ag 44
O=C(CSc1ncn[nH]1)Nc1c(Br)cc([N+](=O)[O-])cc1Br	none (no result: S1P2 ag, S1P2 antag)
Nc1cc(N)nc(SCc2nnnn2-c2ccc(Cl)cc2)n1	none (no result: S1P2 ag, S1P2 antag)
Cc1ccc(CNC(=O)CCNC(=O)c2ccco2)cc1	S1P2 ag 869
CCN(CC)C(c1ccc(C)cc1)c1nnnn1C1CCCCC1 (stereo unspecified)	none
CCCC(=O)N1CCN(c2ccc(NC(=O)c3cc4ccccc4o3)cc2Cl)CC1	S1P2 antag 76
COc1cccc(C2C3=C(CCCC3=O)Nc3nc(-c4cc(OC)c(OC)c(OC)c4)nn32)c1 (stereo unspecified)	S1P2 ag 17
COc1ccc(N(CC(=O)N/N=C/c2ccc(-c3ccc([N+](=O)[O-])cc3)o2)S(=O)(=O)c2ccc(C)cc2)cc1Cl	S1P2 antag 50
Cc1ccc(S(=O)(=O)N2CC3(C)CN(S(=O)(=O)c4ccc(C)cc4)CC(C)(C2)C3=O)cc1	none
Cc1ccc2nc(-c3ccc(SCC(=O)Nc4nnc(C)s4)nc3)[nH]c2c1	GALR2 agonist 5.3 (no result: S1P2 ag, S1P2 antag)
COc1ccccc1N1CCN(CC(=O)NCC2CCCO2)CC1 (stereo unspecified)	none
COc1ccc(/C=C/C(=O)c2cc(F)ccc2OC(=O)c2ccccc2)cc1OC	GALR2 agonist 5.5
Cc1ccc(CSc2nnc(-c3ccco3)n2N)cc1	S1P2 ag 26
COC(=O)c1cccc(NC(=O)c2cccs2)c1C	none
Cc1nc(SCC(=O)Nc2ccc3c(c2)OCCO3)c2oc3ccccc3c2n1	S1P2 ag 19
CCOC(=O)c1c(C)[nH]c(C(=O)OC/C(O)=C(\C#N)c2nc3ccccc3[nH]2)c1C	S1P2 ag 16
CC(NC(=S)Nc1c(Br)cccc1OC(F)F)C(C)(C)C (stereo unspecified)	none (no result: S1P2 ag, S1P2 antag)
COc1ccc(/C=N/Nc2snc(SC)c2C#N)cc1OC	GALR2 agonist 5.1
CCOC(=O)c1cnn(-c2nc3c(C)cccc3s2)c1C(F)(F)F	none
N#C/C(=C\Nc1ccccc1O)c1nc2ccccc2o1	none (no result: S1P2 ag, S1P2 antag)
CC(=O)c1nn(-c2ccc(Br)cc2)cc1C(=O)c1ccco1	none
O=C(NCCCCNC(=O)c1ccco1)c1ccco1	none
C=CCNC(=S)N1CCN(c2ccc([N+](=O)[O-])cc2)CC1	none (no result: S1P2 ag, S1P2 antag)
O=c1c(S(=O)(=O)c2ccc(Cl)cc2)cn(Cc2ccccc2F)c2ccc(F)cc12	none (no result: S1P2 ag, S1P2 antag)
CC[C@@H](NS(=O)(=O)c1ccc(C)cc1)C(=O)Oc1ccc2c3c(c(=O)oc2c1)CCC3	none (no result: S1P2 ag, S1P2 antag)
COc1cc(C(=O)Nc2ccc(Br)cc2C(=O)c2cc(OC)c(OC)c(OC)c2)cc(OC)c1OC	none
Cc1cccc(NC(=O)c2cn(-c3ccccc3)nc2-c2ccccc2)c1	none (no result: S1P2 ag, S1P2 antag)
O=C(CNC(=O)c1cccs1)NCCN1CCC(Cc2ccccc2)CC1	none (no result: S1P2 ag, S1P2 antag)
COc1cc(-c2nnc3sc(C4CCCCC4)nn23)cc(OC)c1OC	S1P2 ag 20
CCN(CC)c1ncn(Cc2c(Cl)cccc2Cl)c2ncnc1-2	S1P2 ag 18
Clc1cccc(Cl)c1Cn1cnc2c(N3CCCCCC3)ncnc21	none
COc1ccc(C(=O)N2N=C3CC(C)(C)OCC3C2c2ccccc2)cc1 (stereo unspecified)	none (no result: S1P2 ag, S1P2 antag)
CN(C)c1ccc(/C=N/NC(=O)CN(c2ccccc2Cl)S(C)(=O)=O)cc1Br	S1P2 ag 17
O=C(NNS(=O)(=O)c1ccc(Cl)cc1)c1ccc(S(=O)(=O)N2CCCCC2)cc1	none (no result: S1P2 ag, S1P2 antag)
COc1ccc(C2=Nn3c(nnc3-c3ccccc3OC)SC2)cc1OC	GALR2 antag 30, S1P2 ag 34
COc1cc2c(cc1OC)-c1cc(N3CCCCCC3)nc(=O)n1CC2	S1P2 ag 36
CCN(C(=O)CSc1nnnn1-c1ccccc1)c1c(N)n(Cc2ccccc2)c(=O)[nH]c1=O	none (no result: S1P2 ag, S1P2 antag)
Cc1cc(C)cc(Oc2nc(C(F)(F)F)nc3ccccc23)c1	S1P2 ag 18
Cc1nn(C)c(C(=O)N2CCN(C(=O)c3ccco3)CC2)c1Br	none (no result: S1P2 ag, S1P2 antag)
COc1ccc(C2=Nn3c(nnc3-c3ccco3)SC2)cc1OC	S1P2 ag 40
CC(C)CC(=O)NNC(=O)C(C)C	none (no result: S1P2 ag, S1P2 antag)
